In the library only some 19% were active in any assay of this set; here they are far more common.
HT1080NT lethal = kills 2HG-producing HT-1080-NT fibrosarcoma cells. HT-1080-NT fibrosarcoma viability, CellTiter-Glo ATP luminescence, 48 h. Potency, µM (doses to about 46.1 µM), without a hit: top-dose activity, negative = less viability, actives largely listed as cytotoxic. 360,000 tested, 1.6% active;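 further: NT is the 2HG producing partner of a matched IDH1 knockdown line; potency means the concentration at half of the fitted maximal effect; 0% = DMSO-treated cells and -100% = media-only wells without cells; nearly all actives have a fitted effect of over 55% in size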
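A 48-hour cytotoxicity screen used HT-1080-NT cells plated 2 hours before compound delivery. ATP-based CellTiter-Glo luminescence measured viability, normalized to DMSO and no-cell controls.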
DT40 TDP1 CPT = DT40-hTDP1 cell growth loss with CPT. chicken DT40 Tdp1-/-;hTDP1 cells + 20 nM CPT, ATP luminescence, 48 h. Potency, µM (doses to about 46.2 µM), inactives show at the top dose activity change, negative = growth inhibition, actives largely listed as inhibitors. 420,000 tested, 12% active; further: potency means the concentration at half of the fitted maximal effect; nearly all actives have a fitted effect of over 55% in size
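Cell growth measured by CellTiter-Glo luminescence after a minimum 48 h, 37 C compound exposure with 20 nM CPT in Tdp1-knockout DT40 cells stably expressing hTDP1, seeded 400/well; qHTS titration format.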
IL1B secr inh = inflammasome signaling inhibition, IL-1 beta readout | THP-1 LPS/ATP IL-1B secretion, AlphaLISA, 16 h; hits give low values | AID 743279 | activity change, % at 57.5 µM | 360,000 tested, 4.7% active; in the data active means activity change below about -50%; inconclusive means mostly about -30% to -49%
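THP-1 cells pretreated 1 hr with compounds (up to 57.5 uM final), then stimulated with LPS (250 ng/mL final) plus ATP (1.25 mM final); secreted IL-1B measured by AlphaLISA after 16 hr, decreased signal indicating inhibition.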
HT1080 IDH1KD tx = kills HT-1080 cells with IDH1 knockdown; HT-1080 IDH1 knockdown viability, ATP luminescence, 48 h; Potency, µM (doses to about 46.1 µM), for inactives: at the highest dose activity, negative = toxicity, usual class: cytotoxic; 360,000 tested, 2% active;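 further: potency means the concentration at half of the fitted maximal effect; 0% = DMSO wells and -100% = cell-free medium wells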
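% activity derives from luminescence (CellTiter-Glo), normalised to DMSO and no-cell wells. HT-1080-IDH1KD cells, 750/well, had 48 h compound exposure at 37 °C.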
DT40 TDP1 no CPT = qHTS for Inhibitors of human tyrosyl-DNA phosphodiesterase 1 (TDP1): qHTS in cells in absence of CPT; DT40 Tdp1-/- hTDP1 cells, no CPT, ATP luminescence, 48 h; Potency, µM (titrated, usually from 46.2 µM), for the others: top-dose activity change, negative = growth inhibition, actives largely listed as inhibitors; 420,000 tested, 15% active; further: potency means the concentration at half of the fitted maximal effect; nearly all actives have a fitted effect of over 55% in size
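A cellular qHTS used chicken DT40 cells lacking endogenous Tdp1 but carrying stably transfected human TDP1. Compounds were applied without camptothecin, and cell growth kinetics were judged by ATP-dependent luminescence after ≥48 hr.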
uPA generation = blocks generation of uPA at the cell surface; 330,000 tested, 0.31% active; cell surface uPA generation assay, qHTS; Potency, µM (highest dose often 38.3 µM), for the others: at the top dose activity change, negative = inhibition, most hits filed as inhibitors; active means well fitted inhibition curve with a large enough effect; inconclusive means small, poorly fitted or top-dose-only effect; inactive means no such curve, though single readings can be large or run the other way; tested in mouse RAW 264.7 cells; further: potency means the concentration at half of the fitted maximal effect; nearly all actives have a fitted effect of over 55% in size
* = called active by the depositor; u = inconclusive; x = no result given; [ ] = dose if it differs, or a comment. Unless noted, the call rests on the fitted dose curve; in most records, active means well fitted curve in the direction sought with a large enough effect; inconclusive means small, poorly fitted or top-dose-only effect, or another doubt; inactive means no such curve, though single readings can be large; an effect the other way counts as inactive or inconclusive. Unless noted, on the % scale 0 is the no-effect control and ±100 the full control effect.

SMILES	HT1080NT lethal	DT40 TDP1 CPT	IL1B secr inh	HT1080 IDH1KD tx	DT40 TDP1 no CPT	uPA generation
CCOC(=O)c1ccc2c(c1)nc(-c1ccc(F)cc1)c1nccn12	14%	-1%	13	24%	-5%	5%
Cc1ccc(N(CC(=O)N(C)Cc2ccccc2)S(C)(=O)=O)cc1C	-4%	-23%	6	-2%	-13%	-4%
Cc1cccc(NC(=O)Nc2ccccc2[N+](=O)[O-])n1	4%	-6%	-3	0%	18%	6%
Cc1ccc(CC(=O)N(Cc2ccccc2)c2ccccn2)cc1	3%	u	8	19%	u	-1%
NC(Cc1ccc(F)cc1)c1csc(Nc2ccc(C(=O)c3ccccc3)cc2)n1 (configuration not stated)	u	u	x	15µM*	u	x
COCOCCn1cc(CN2CCS(=O)(=O)N(Cc3ccc(-c4ccc(F)nc4)cc3)C(C)C2=O)nn1 (configuration not stated)	19%	-1%	12	7%	-19%	x
COc1cc(/C=N/NC(=O)c2cc3ccccc3[nH]2)ccc1O	-10%	4%	-7	-8%	-2%	4%
Cc1onc(-c2ccccc2)c1C(=O)Nc1ccccc1N1CCOCC1	0%	u	18	1%	u	-1%
COc1ccc(OC)c(NC(=O)c2nnn(CC(=O)Nc3ccc(C(C)C)cc3)c2N)c1	x	-101%	x	x	u	x
Cc1ccc(Cc2nc3ccccc3nc2SCC(=O)N2CCCCC2)cc1	x	u	x	x	21µM*	x
CC1=Nc2ccccc2/C1=C/c1ccc(N(C)C)cc1	x	-96%	x	x	18µM*	x
O=S(=O)(Nc1nc2ccccc2nc1Nc1ccccc1Br)c1ccccc1	x	-8%	x	x	-23%	x
CC1CCN(C(=O)CN2C(=O)C(=O)N(C)C2=O)c2ccccc2S1 (configuration not stated)	-1%[9.24 µM]	-12%	-1	-3%	-1%	2%
CCCn1nc2cc(C(=O)NCC34CC5CC(CC(C5)C3)C4)ccc2c1OCC	-2%	21µM*	-20	1%	18µM*	u
Cc1onc(-c2ccccc2)c1C(=O)c1ccccc1	5%	12%	9	-1%	u	-1%
CCn1cc(CN2CCCC(C(=O)Nc3cccc(-c4cc5ccccc5[nH]4)c3)C2)c(C)n1 (configuration not stated)	21µM*	23µM*	-53*	u	u	-2%
CCCc1nnc(-c2cc(OC)c(OC)c(OC)c2)o1	14%	u	6	4%	7%	-2%
CC1(Cc2cccc(F)c2)C(=O)Nc2ccc(-c3cccnc3)cc21 (configuration not stated)	-6%	12µM*	83	0%	10µM*	x
CC(=O)/C=C1/C(=O)Nc2ccccc21	u	6.5µM*	-15	u	3.7µM*	u
CCOC(=O)Cn1nc(-c2ccccc2)c(-c2ccccc2)nc1=O	8%	-1%	17	1%	-8%	6%
CCN(CCCNC(=O)c1cc2c(=O)n(CC)c3ccccc3c2s1)c1ccccc1	x	u	x	x	18µM*	x
O=C(CCc1ccc(Oc2cc([N+](=O)[O-])cc([N+](=O)[O-])c2)cc1)N1CCCCCC1	-13%	18µM*	u	-14%	u	-4%
CCN(CC)C(=O)C1=C(C)N(CCC2=CCCCC2)C(=O)C(CC(=O)NC(c2ccccc2)c2ccccc2)C1 (configuration not stated)	-10%	18µM*	3	-8%	u	x
CN(C)C(CNC(=O)c1cccc(S(=O)(=O)N2CCN(c3ccc(F)cc3)CC2)c1)c1ccccc1 (configuration not stated)	u	15µM*	-74*	15µM*	9.2µM*	-11%
CC1CCCCN1S(=O)(=O)c1ccc(N(C(=O)c2cnccn2)C(C(=O)NC2CCCCC2)c2cccs2)cc1 (configuration not stated)	-19%	u	-63*	-16%	u	4%
SMILES	HT1080NT lethal	DT40 TDP1 CPT	IL1B secr inh	HT1080 IDH1KD tx	DT40 TDP1 no CPT	uPA generation
COc1cccc(NC(=O)C2CCCC2)c1	5%	-4%	-1	11%	-17%	3%
c1ccc2c(c1)CC1(CCCCC1)n1nnnc1-2	0%	15µM*	13	-1%	23µM*	-9%
C=CCOc1ccc(CN(C)CC(O)COc2cccc3ccccc23)cc1 (configuration not stated)	u	u	-59*	u	u	0%
CCOC(=O)NC(=O)/C(C#N)=C(/C)N(C)C	6%	-1%	1	20%	19%	3%
O=S(=O)(c1ccc(N2CCCC2)cc1)C(F)(F)F	u	u	-18	-22%	12µM*	-5%
CCC1(C2CCN(Cc3ccc(C)s3)CC2)NC(=O)N(CC2COc3ccccc3O2)C1=O (configuration not stated)	x	u	x	x	21µM*	x
COc1ccc(C2/C=C\CN(C(=O)CC(C)(C)C)CC(=O)N2Cc2ccc(F)cc2)cc1 (configuration not stated)	0%	u	7	-6%	u	-3%
CCC(=O)c1ccc(N2CCN(C(=O)c3cccc(F)c3)CC2)c(F)c1	0%	u	17	-14%	13µM*	3%
CCOCCCNC(=S)N1CCCN(c2nc3cc(C)cc(C)c3cc2C#N)CC1	u	18µM*	0	-29%	21µM*	2%
Cc1cc(C)c(C(=O)NCCCN2CCOCC2)c(C)c1	9%	4%	-1	1%	14%	4%
Cc1cncc(NCc2cccc(Cl)c2)n1	-13%	-19%	0	8%	-25%	x
CN(C)S(=O)(=O)c1cccc(NC(=O)c2ccc(-n3cncn3)c([N+](=O)[O-])c2)c1	4%	u	5	-1%	-12%	-2%
O=C(NC(=S)NCCN1CCOCC1)c1cccc(Cl)c1	25µM*	1%	4	u	1%	x
CCC(Sc1nc2n[nH]c(C)c2c(=N)n1-c1ccc(Br)cc1)C(=O)N(CC)CC (configuration not stated)	x	18µM*	x	x	15µM*	x
C=CCNc1nc(-c2ccccc2)c(C(=O)OCC)cc1C#N	u	u	0	u	10µM*	-9%
CCC(Oc1ccc(F)cc1)C(=O)Nc1nc(-c2ccc(F)cc2)ns1 (configuration not stated)	x	18µM*	x	x	10µM*	x
O=C(Nc1cc(Cl)ccc1O)c1snnc1-c1ccccc1	-3%	13µM*	-90*	u	16µM*	-6%
Nc1nc(SCC(=O)N2N=C(c3ccc(Cl)cc3)CC2c2ccco2)n[nH]1 (configuration not stated)	-14%	u	-13	-24%	-7%	-20%

High-throughput results from PubChem BioAssay.
